# Measured values published in PubChem BioAssay (NCI).
# The panel holds about 83,000 compounds, 20% with a hit somewhere; the sample as a whole holds those more often.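 Assay: single dose, 48 h. Readout: percent growth (0 = no net growth; negative = cell death). Active: <10.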 The source made the active and inactive calls.
# System: CAKI-1 renal
# Experiment: NCI-60 one-dose screen, 48 h (100 = growth as untreated, 0 = no growth, -100 = all killed)
# Settings: 10 µM
row,SMILES,growth
1,O=C1/C(=C/c2ccc(O)cc2)Oc2ccc(Cl)cc21,77.1% (inactive)
2,COc1cc(C(=O)n2nc(N)c3c(C)cc(C)nc32)cc(OC)c1OC,76.7% (inactive)
3,C#Cc1ccc(-n2c(/C=C/c3cc(OC)c(OC)c(OC)c3)nc3ncccc3c2=O)cc1,64.2% (inactive)
4,COC(=O)[C@]12CC[C@@H](C)[C@H](C)[C@@H]1C1=CC[C@@H]3[C@@]4(C)C[C@@H](O)[C@H](O)[C@@](C)(CO)[C@@H]4[C@H](O)C[C@@]3(C)[C@]1(C)CC2,0.468% (active)
5,Oc1ccccc1-c1nnc(Cn2c(Cc3cccc4ccccc34)nc3ccccc32)o1,94.3% (inactive)
6,COc1ccc(-c2nc(SCC(=O)c3ccc(Br)cc3)[nH]c(=O)c2C#N)cc1,99.9% (inactive)
7,COc1ccc(C2C=C(c3ccc(Cl)c(Cl)c3)N=C3SC(C)=CN32)cc1 (stereo unspecified),95.7% (inactive)
8,CCOc1nc(-c2ccccc2)cc2c(O)c(C(=O)NC(C)C)[nH]c(=O)c12,94.2% (inactive)
9,S=c1c2ncccc2c(-c2ccccn2)nn1Cc1ccccn1,92.1% (inactive)
10,Nc1cc(O)cc(O)c1,96.2% (inactive)
11,COc1c(-c2c3sc(=O)[nH]c3nc3c2c(=O)[nH]n3C(C)C)cc2c(c1OC)OCO2,93.3% (inactive)
12,Cc1c(C(=O)N[C@H](CO)Cc2ccccc2)[nH]c2ccc(Cl)cc2c1=O,94.8% (inactive)
13,COc1cc(Cn2c(-c3ccccc3)c(Cl)c3c2-c2oncc2CC3)cc(OC)c1,47.3% (inactive)
14,C/C=C\COc1cc(C)c(Cl)cc1Cl,98.8% (inactive)
15,CCOC(=O)CNC(=O)Nc1ccc(Oc2ccc(NC(=O)NCC(=O)OCC)cc2)cc1,95.1% (inactive)
16,c1ccc(CNc2nc(Nc3ccc(-c4nc5ccccc5[nH]4)cc3)c3cn[nH]c3n2)cc1,7.33% (active)
17,c1ccc(COCC[P+](c2ccccc2)(c2ccccc2)c2ccccc2)cc1,59.9% (inactive)
18,CCOC(=O)C1=C(Nc2ccc(OC)cc2)C(N)=NC1=N,54.6% (inactive)
19,NC(=O)C1CCCN(Cc2c[nH]c3ccccc23)C1 (stereo unspecified),94.4% (inactive)

row,SMILES,growth
1,CC(=O)n1nc(C(=O)OC(C)(C)C)c2cc(F)c(F)cc21,101% (inactive)
2,Cc1cc(Cl)ccc1Nc1nc(C(F)(F)F)ccc1C(=O)N/N=C/c1ccccc1Cl,5.28% (active)
3,CN1/C(=C\C(I)C(I)C2=[N+](C)c3ccccc3C2(C)C)C(C)(C)c2ccccc21 (stereo unspecified),21.5% (inactive)
4,N#C/C(=C/c1cc([N+](=O)[O-])ccc1Cl)C(N)=O,86.9% (inactive)
5,CCCCCCCCCCCC(=O)NCCCN(C)C,83.4% (inactive)
6,CCc1nn2c(-c3cc(OC)c(OC)c(OC)c3)c(-c3cc(OC)c(OC)c(OC)c3)nc2s1,71.4% (inactive)
7,CCN1CCN(c2nc(NNC(=O)c3cccc(OC)c3)nc(N3CCN(C(c4ccccc4)c4ccccc4)CC3)n2)CC1,42.2% (inactive)
8,CCCCOCCOCCOCc1cc2c(cc1Br)OCO2,98.5% (inactive)
9,CCCCCCCCCCCCCC[n+]1ccccc1,-43.8% (active)
10,Cc1cc(C)c2nc(C)c(C)[n+]([O-])c2c1,96.9% (inactive)
11,Clc1cc(Cl)c(OCCCCCCN2CCNCC2)c(Cl)c1,32.3% (inactive)
12,COc1ccc(NC(=O)c2sc3nc4c(cc3c2N)C(O)CCC4)cc1 (stereo unspecified),92.7% (inactive)
13,Cc1cc(C(C)(C)CC(C)(C)C)ccc1OCCOCC[N+](C)(C)Cc1ccccc1,89.1% (inactive)
14,CCCCCC(=O)N1c2ccccc2NC2=C(C(=O)CC(c3ccc(OC)c(OC)c3)C2)C1c1ccc(C(F)(F)F)cc1 (stereo unspecified),65.6% (inactive)
15,COc1cc(C2C(C#N)=C(c3c[nH]c4ccccc34)Nc3nc(N)[nH]c(=O)c32)cc(OC)c1OC (stereo unspecified),95.2% (inactive)
16,COc1ccc(-c2nc(-c3nc4ccc(C)cc4[nH]3)c3ccccn23)cc1,46.9% (inactive)
17,COCCOC(=O)NC(=O)Nc1ccc(/C(=N/O)c2ccc(Cl)cc2)cc1,30.6% (inactive)
18,CCN(CCCNC(=O)Cc1cc(=O)oc2cc(N(C)C)ccc12)CCNc1ccnc2cc(Cl)ccc12,106% (inactive)
19,CC(C)c1ncc(CO)n1Cc1c(Cl)cccc1Cl,100% (inactive)

# System: A498 renal
# Experiment: as above
# Settings: 10 µM
row,SMILES,growth
1,O=C1/C(=C/c2ccc(O)cc2)Oc2ccc(Cl)cc21,125% (inactive)
2,COc1cc(C(=O)n2nc(N)c3c(C)cc(C)nc32)cc(OC)c1OC,60.2% (inactive)
3,C#Cc1ccc(-n2c(/C=C/c3cc(OC)c(OC)c(OC)c3)nc3ncccc3c2=O)cc1,24.5% (inactive)
4,COC(=O)[C@]12CC[C@@H](C)[C@H](C)[C@@H]1C1=CC[C@@H]3[C@@]4(C)C[C@@H](O)[C@H](O)[C@@](C)(CO)[C@@H]4[C@H](O)C[C@@]3(C)[C@]1(C)CC2,-80.2% (active)
5,Oc1ccccc1-c1nnc(Cn2c(Cc3cccc4ccccc34)nc3ccccc32)o1,106% (inactive)
6,COc1ccc(-c2nc(SCC(=O)c3ccc(Br)cc3)[nH]c(=O)c2C#N)cc1,78.5% (inactive)
7,COc1ccc(C2C=C(c3ccc(Cl)c(Cl)c3)N=C3SC(C)=CN32)cc1 (stereo unspecified),91% (inactive)
8,CCOc1nc(-c2ccccc2)cc2c(O)c(C(=O)NC(C)C)[nH]c(=O)c12,100% (inactive)
9,S=c1c2ncccc2c(-c2ccccn2)nn1Cc1ccccn1,134% (inactive)
10,Nc1cc(O)cc(O)c1,116% (inactive)
11,COc1c(-c2c3sc(=O)[nH]c3nc3c2c(=O)[nH]n3C(C)C)cc2c(c1OC)OCO2,57.2% (inactive)
12,Cc1c(C(=O)N[C@H](CO)Cc2ccccc2)[nH]c2ccc(Cl)cc2c1=O,98% (inactive)
13,COc1cc(Cn2c(-c3ccccc3)c(Cl)c3c2-c2oncc2CC3)cc(OC)c1,26.5% (inactive)
14,C/C=C\COc1cc(C)c(Cl)cc1Cl,101% (inactive)
15,CCOC(=O)CNC(=O)Nc1ccc(Oc2ccc(NC(=O)NCC(=O)OCC)cc2)cc1,95.7% (inactive)
16,c1ccc(CNc2nc(Nc3ccc(-c4nc5ccccc5[nH]4)cc3)c3cn[nH]c3n2)cc1,27.6% (inactive)
17,c1ccc(COCC[P+](c2ccccc2)(c2ccccc2)c2ccccc2)cc1,-2.41% (active)
18,CCOC(=O)C1=C(Nc2ccc(OC)cc2)C(N)=NC1=N,6.8% (active)
19,NC(=O)C1CCCN(Cc2c[nH]c3ccccc23)C1 (stereo unspecified),81% (inactive)

row,SMILES,growth
1,CC(=O)n1nc(C(=O)OC(C)(C)C)c2cc(F)c(F)cc21,104% (inactive)
2,Cc1cc(Cl)ccc1Nc1nc(C(F)(F)F)ccc1C(=O)N/N=C/c1ccccc1Cl,21.8% (inactive)
3,CN1/C(=C\C(I)C(I)C2=[N+](C)c3ccccc3C2(C)C)C(C)(C)c2ccccc21 (stereo unspecified),-2.55% (active)
4,N#C/C(=C/c1cc([N+](=O)[O-])ccc1Cl)C(N)=O,111% (inactive)
5,CCCCCCCCCCCC(=O)NCCCN(C)C,72.2% (inactive)
6,CCc1nn2c(-c3cc(OC)c(OC)c(OC)c3)c(-c3cc(OC)c(OC)c(OC)c3)nc2s1,88.6% (inactive)
7,CCN1CCN(c2nc(NNC(=O)c3cccc(OC)c3)nc(N3CCN(C(c4ccccc4)c4ccccc4)CC3)n2)CC1,75.3% (inactive)
8,CCCCOCCOCCOCc1cc2c(cc1Br)OCO2,-60.6% (active)
9,CCCCCCCCCCCCCC[n+]1ccccc1,7.27% (active)
10,Cc1cc(C)c2nc(C)c(C)[n+]([O-])c2c1,146% (inactive)
11,Clc1cc(Cl)c(OCCCCCCN2CCNCC2)c(Cl)c1,48.1% (inactive)
12,COc1ccc(NC(=O)c2sc3nc4c(cc3c2N)C(O)CCC4)cc1 (stereo unspecified),-8.3% (active)
13,Cc1cc(C(C)(C)CC(C)(C)C)ccc1OCCOCC[N+](C)(C)Cc1ccccc1,4.39% (active)
14,CCCCCC(=O)N1c2ccccc2NC2=C(C(=O)CC(c3ccc(OC)c(OC)c3)C2)C1c1ccc(C(F)(F)F)cc1 (stereo unspecified),57.2% (inactive)
15,COc1cc(C2C(C#N)=C(c3c[nH]c4ccccc34)Nc3nc(N)[nH]c(=O)c32)cc(OC)c1OC (stereo unspecified),89.9% (inactive)
16,COc1ccc(-c2nc(-c3nc4ccc(C)cc4[nH]3)c3ccccn23)cc1,19.6% (inactive)
17,COCCOC(=O)NC(=O)Nc1ccc(/C(=N/O)c2ccc(Cl)cc2)cc1,-14.2% (active)
18,CCN(CCCNC(=O)Cc1cc(=O)oc2cc(N(C)C)ccc12)CCNc1ccnc2cc(Cl)ccc12,81.5% (inactive)
19,CC(C)c1ncc(CO)n1Cc1c(Cl)cccc1Cl,77.8% (inactive)
